PNC assembly inh: blocks assembly of the perinucleolar compartment | 140,000 tested, 3.1% active | PC3M PTB-GFP, PNC prevalence imaging, 16 h; active compounds read low | activity change (PNC), negative = inhibition, % at 10 µM;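 active = readout at or below -70, meaning at least 70% loss of cells showing the perinucleolar compartment, a nuclear body marking cancer cells; inconclusive = readout between -30 and a set limit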;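 note: plate controls were DMSO wells for no effect and camptothecin positive control wells for full effect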
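Compounds are pinned in duplicate onto adhered PC3M cells stably expressing GFP-tagged PTB and incubated 16 h at 37 C. Cells are then fixed, nuclei stained with Hoechst, and PNC-positive cells counted.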
HPGD block: HPGD (human) dehydrogenase inhibition. P15428. purified HPGD, NADH fluorescence kinetic, PGE2 substrate. Potency, µM, without a hit: at the highest dose activity change, negative = inhibition, usual class: inhibitors. 150,000 tested, 4.3% active. AID 894; note: potency is the fitted concentration of half-maximal effect
Target sequence (P15428 whole entry, looked up): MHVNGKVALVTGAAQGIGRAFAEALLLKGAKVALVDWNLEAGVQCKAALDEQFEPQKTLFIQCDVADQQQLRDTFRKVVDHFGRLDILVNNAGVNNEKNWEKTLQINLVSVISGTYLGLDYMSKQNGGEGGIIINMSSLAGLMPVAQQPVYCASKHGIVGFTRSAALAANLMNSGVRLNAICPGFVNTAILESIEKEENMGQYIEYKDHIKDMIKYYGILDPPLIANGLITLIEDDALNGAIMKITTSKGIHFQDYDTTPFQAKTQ
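20 nM HPGD preincubated 15 min at room temperature with compound in 50 mM Tris-HCl pH 8, 0.01% Tween 20. Started with 1 mM NAD+ and 30 uM prostaglandin E2; NADH fluorescence (360/450 nm) read 5 times over 30-s intervals, last minus first.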
KDM4E inh: inhibitors of human JMJD2E histone demethylase; JMJD2E catalytic domain, FDH-coupled NADH fluorescence (FDH is formaldehyde dehydrogenase); Potency, µM (doses to about 57.1 µM), for the others: at the top dose activity change, negative = inhibition, actives largely listed as inhibitors; 230,000 tested, 1.6% active;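 note: potency is the fitted concentration of half-maximal effect; 0% = wells with enzyme and -100% = buffer wells without enzyme; nearly all actives have a fitted effect of over 50% in size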
ALDH1A1 block: inhibitors of human aldehyde dehydrogenase 1A1. P00352. AID 1030. Potency, µM (highest dose often 75.3 µM), for the others: at the highest dose activity, negative = inhibition, usual class: inhibitors. Purified ALDH1A1, NADH fluorescence, propionaldehyde substrate. 220,000 tested, 7.3% active;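 note: potency is the fitted concentration of half-maximal effect; plate controls were no enzyme wells and a reference inhibitor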
* marks the source's active call; other numbers are inactive results; ? = inconclusive; / = not tested or not shown; [ ] = remark or other dose. Rows were chosen to be rich in hits. Some 11% of all compounds tested hit in one or more screens of this group. Unless noted, calls come from the whole dose curve; as a rule, active = well fitted inhibition curve with a large enough effect (not every such curve was filed as active); inconclusive = small, poorly fitted or top-dose-only effect, or another doubt; inactive = no such curve, though single readings can be large or run the other way. Unless noted, % is set by controls: 0 for no effect and ±100 for the full control effect.

SMILES | PNC assembly inh | HPGD block | KDM4E inh | ALDH1A1 block
CCCCn1c(SCC(=O)N2CCN(c3ccccc3)CC2)nc2ccsc2c1=O | -112* | / | -4% | ?
Nn1cnnc1SC1CCCCC1NS(=O)(=O)c1ccccc1 (configuration not stated) | ? | -6% | 7% | 10µM*
O=c1c(-c2ccco2)[n+]([O-])c2ccccc2n1OCc1c(F)cccc1F | / | / | -4% | /
C[N+](C)(CC#Cc1ccccc1)CC(=O)c1ccc(Cl)cc1 | -90* | -1% | 0% | 7%
N[C@@H](Cc1ccc(O)c(O)c1)C(=O)O | / | -17% | 13µM* | -5%[20.9 µM]
CCOc1ccc(N(CC(=O)NCC2CCCO2)S(=O)(=O)c2ccc(SC)cc2)cc1 (configuration not stated) | ? | -6% | -6% | 4µM*
CC(C)C(=O)NC(=S)Nc1c(Cl)ccc2nsnc12 | / | / | -9% | /
COc1ccc(C2CC(=O)C=C(NCCC(C)C)C2)cc1 (configuration not stated) | 13 | -18% | 8% | -4%
CCOc1ccc(OCc2ccc(C(=O)N3CCCC(C)C3)cc2)cc1 (configuration not stated) | / | / | -1% | ?
COc1ccc(CN2CCN(C(=O)C3CC(=O)N(C4CCCCCC4)C3)CC2)c(OC)c1OC (configuration not stated) | 26 | -1% | 6% | 20µM*
O=C(COC(=O)CCSc1ccc(Cl)cc1)NCc1ccccc1 | ? | -6% | 5% | 2%
CN(Cc1cccs1)S(=O)(=O)c1cccs1 | ? | 28µM* | 6% | ?
COC(=O)[C@@]1(Cc2ccccc2)[C@H]2c3cc(C(=O)N(C)C)n(C[C@H](O)CO)c3C[C@H]2CN1C(=O)c1ccccc1 | / | -7% | ? | -2%
O=C(CCC1CCCCC1)Nc1c2c(nn1-c1ccc(F)cc1)CS(=O)(=O)C2 | -12 | -7% | -2% | 10µM*
CCc1nc(C)ccc1OCC(=O)N1CCc2c([nH]c3ccccc23)C1c1ccccn1 (configuration not stated) | / | / | 1% | 0%
O=C(O)/C=C/c1ccc(-n2ccnc2)cc1 | / | / | -8% | /
O=C(c1ccco1)N(Cc1ccc([N+](=O)[O-])cc1)c1ccc(Cl)cc1 | 1 | -10% | -11% | ?
O=C(/C=C/c1cccc(Cl)c1)NCc1ccccc1 | / | / | -6% | -11%
COC(=O)C(C)Oc1ccc(Oc2nc(Cl)ccc2Cl)cc1 (configuration not stated) | / | / | -1% | 14%
O=C(CCNc1cccc(F)c1)c1cc2ccccc2o1 | / | / | ? | 0.025µM*
Cc1ccsc1/C=N/n1c(-c2ccncc2)n[nH]c1=S | 18 | 28µM* | ? | -6%
CNc1nc(-c2ccc3c(c2)CCN3S(=O)(=O)c2ccccc2)c(C)s1 | / | / | -10% | 8.9µM*
Cc1sc(-n2c(C)cc(/C=N/n3cnnc3)c2C)c(C#N)c1C | 8 | / | -2% | 4µM*
C=CCN=C1SC(CC)C(=O)N1S(=O)(=O)c1ccc(C)cc1 (configuration not stated) | -1 | -5% | -3% | 6.3µM*
CN(CC(=O)Nn1cnnc1)S(=O)(=O)c1ccc(Br)cc1 | 13 | -10% | 3% | -2%
SMILES | PNC assembly inh | HPGD block | KDM4E inh | ALDH1A1 block
CN(C)c1cccc(/C=C(\C#N)c2ccccc2)c1 | / | / | 2% | ?
CN1CCN(c2ccc(C(=O)c3ccc(Br)cc3)cc2[N+](=O)[O-])CC1 | / | / | -1% | 15%
O=C1CC(N2CCN(Cc3ccccc3)CC2)C(=O)N1c1ccccc1 (configuration not stated) | 14 | -2% | -3% | -14%
COc1cccc([C@@H]2Oc3ccc(OC)cc3C(=O)[C@H]2OC(=O)NCCOc2ccccc2)c1 | / | -14% | -24% | 1%
COC(=O)C1=C(C)NC2=C(C(=O)c3ccccc32)C1c1cccc(OC)c1 (configuration not stated) | / | / | 3% | /
COc1cc(/C=C(\C#N)C(=O)c2ccc(O)c(O)c2)cc(I)c1O | / | 18µM* | 10µM* | ?
Cc1ccc(S(=O)(=O)N(C)C)cc1NC(=S)N1CCc2ccccc21 | / | / | -9% | 25µM*
Cc1ccc(NC(=O)C2CCN(S(=O)(=O)c3c(C)[nH]c(=O)[nH]c3=O)CC2)cc1 | -98* | -3% | 5% | 1%
Cc1onc(-c2ccc(Cl)cc2Cl)c1-c1csc(COc2ccccc2)n1 | / | / | 1% | ?
C/C(=N\OCc1ccccc1)c1c(O)cc(C(C)C)n(-c2ccccc2)c1=O | 7 | -13% | -8% | 7%
